The record followed here is the OligoGym collection.
Also: reference of the scale not given here.

One assay addresses C17orf103. The assay can be described thus: pooled miR-30 sensor sort-seq; sequence = guide strand. The settings on record: shRNA.
The sequence TACTTCTGGATGTACCAGCAGG showed a sensor-assay potency score (higher = more potent) of -1.01.

For the sequence TGGGACCTCGGTGTGCTGCAGG, the sensor-assay potency score (higher = more potent) was -1.5.

Regarding TCATGACATCCGTTGAGCCGGA, the sensor-assay potency score (higher = more potent) is -0.377.

TAACTCTGAGTCTGTTCCCAGT had a sensor-assay potency score (higher = more potent) of -0.884.

Consider TAGGCATCTGGGACCTCGGTGT, for which the sensor-assay potency score (higher = more potent) is -0.272.

The next assay has as its target C17orf48. The assay is described as above. The following applies: shRNA.
TGATCTTCTAGAAACTTAGTGT: the sensor-assay potency score (higher = more potent) amounted to 0.0518.

Regarding TTCAACATCATTTTGTCAGGAT, the sensor-assay potency score (higher = more potent) was found to be 1.06.

As to TAGTGTTAAGTTTAGAGTGTGT, the sensor-assay potency score (higher = more potent) came to 0.18.

In turn, TACACTGCTCGTATTTTGGAGA registered a sensor-assay potency score (higher = more potent) of -0.905.

Sequence TATGTCTGTAGTATCGCCGCCT came in with a sensor-assay potency score (higher = more potent) of -0.223.

Regarding ATCGATGATATCTCCAAGCTGA, the sensor-assay potency score (higher = more potent) is -0.464.

TTCAATAACTCCTTCTAGGTTG returned a sensor-assay potency score (higher = more potent) of -0.121.

For TTCTTGTAATTCATAATTCTAT, the sensor-assay potency score (higher = more potent) is -1.

Take TTGAGGACTATTCAGTTCCGTA: the sensor-assay potency score (higher = more potent) was -1.1.

With TATACTGTGCATTATATCCATC, the sensor-assay potency score (higher = more potent) was -0.953.

As to ATCTTCTAGAAACTTAGTGTTA, the sensor-assay potency score (higher = more potent) was -1.09.

Regarding TATCTTCATACACTGCTCGTAT, the sensor-assay potency score (higher = more potent) was determined as 0.128.

Another assay has as its target C17orf64. Described as above. The settings on record: shRNA.
On to TGTACTTGTAAAGTCGGCGAAG, for which the sensor-assay potency score (higher = more potent) is -0.717.

Sequence TTTTTGATAAGGACAATTCTTT returned a sensor-assay potency score (higher = more potent) of -0.341.

Sequence TCTTTCTTGACATGGTCCTGGG had a sensor-assay potency score (higher = more potent) of -0.903.

Take TTCCTTTATCCTCTTCCTCTTG: the sensor-assay potency score (higher = more potent) was -0.925.

TTTATTCCTAATTAAGACCTGA yielded a sensor-assay potency score (higher = more potent) of 0.154.

Consider ATCTTTCTTGACATGGTCCTGG, for which the sensor-assay potency score (higher = more potent) is -0.00122.

For TTGGGCAGACTGTCTTCCCGGT, the sensor-assay potency score (higher = more potent) was -0.108.

Sequence TTCATGCCGCTGATGTTGCTGT returned a sensor-assay potency score (higher = more potent) of -0.699.

Turning to TTGGTGTACTTGTAAAGTCGGC, the sensor-assay potency score (higher = more potent) was -0.519.

Regarding TTGAGTTTTGGTTTTTGAGAAA, the sensor-assay potency score (higher = more potent) was -0.844.

Turning to TTAAAGAATCTTTCTTGACATG, the sensor-assay potency score (higher = more potent) is -1.34.

The sequence TTTCTTGACATGGTCCTGGGAT gave a sensor-assay potency score (higher = more potent) of -0.0819.

For another assay, the target named is C17orf71. Described as above. The settings on record: shRNA.
Turning to TTTCTTGCTTAGAACTAGCTCC, the sensor-assay potency score (higher = more potent) was found to be 0.179.

In the case of TTGATGCTTCCAGAACTCGTGT, the sensor-assay potency score (higher = more potent) is -0.713.

In turn, TTGTGTCTAAGTCTCCTTCATC had a sensor-assay potency score (higher = more potent) of -0.792.

Consider TTTAAGTTTATCAGCATCCGAA, for which the sensor-assay potency score (higher = more potent) is -0.269.

Take TTTGCCAACTGGACAATCCTTA: the sensor-assay potency score (higher = more potent) stood at 0.137.

Regarding TTCATCTTCAGCTCTAGTCCTG, the sensor-assay potency score (higher = more potent) was determined as 0.0154.

TATTGTGATATAGCACAGGCGG gave a sensor-assay potency score (higher = more potent) of -1.08.

For TTGACTGGTAGGCACTGTGGGC, the sensor-assay potency score (higher = more potent) is -0.647.

As to TTCCACAACACTTTTCTTCCAG, the sensor-assay potency score (higher = more potent) worked out at 0.741.

TCATCTTCAGCTCTAGTCCTGA gave a sensor-assay potency score (higher = more potent) of -0.0647.

Regarding TTAGCTTCCAGTCTTTGCCAAC, the sensor-assay potency score (higher = more potent) is -1.08.
